According to PubChem BioAssay (Tox21):
Records with an inconclusive call do not appear. Calls of active or inactive are those of the source. Unless noted, calls come from the whole dose curve; as a rule, active = well fitted curve in the direction sought with a large enough effect in the repeat runs; inconclusive = weak or mixed curves; inactive = no such curve, though single readings can be large; an effect the other way counts as inactive or inconclusive.

What was measured:
[1] = qHTS assay to identify small molecule agonists of the peroxisome proliferator-activated receptor delta (PPARd) signaling pathway - cell viability counter screen (AID 743211); note: nearly all actives have a fitted effect of over 55% in size
Method in brief: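 qHTS cell viability: PPARd-bla HEK293H; 17 h cpd, 37C; CellTiter-Glo, luminescence at 30 min RT.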

[2] = target: Peroxisome proliferator-activated receptor delta (Homo sapiens) (UniProt Q03181); test: qHTS assay to identify small molecule agonists of the peroxisome proliferator-activated receptor delta (PPARd) signaling pathway (AID 743212; calls by dose curve)
Chain of Peroxisome proliferator-activated receptor delta (Homo sapiens) (Q03181 whole entry, looked up): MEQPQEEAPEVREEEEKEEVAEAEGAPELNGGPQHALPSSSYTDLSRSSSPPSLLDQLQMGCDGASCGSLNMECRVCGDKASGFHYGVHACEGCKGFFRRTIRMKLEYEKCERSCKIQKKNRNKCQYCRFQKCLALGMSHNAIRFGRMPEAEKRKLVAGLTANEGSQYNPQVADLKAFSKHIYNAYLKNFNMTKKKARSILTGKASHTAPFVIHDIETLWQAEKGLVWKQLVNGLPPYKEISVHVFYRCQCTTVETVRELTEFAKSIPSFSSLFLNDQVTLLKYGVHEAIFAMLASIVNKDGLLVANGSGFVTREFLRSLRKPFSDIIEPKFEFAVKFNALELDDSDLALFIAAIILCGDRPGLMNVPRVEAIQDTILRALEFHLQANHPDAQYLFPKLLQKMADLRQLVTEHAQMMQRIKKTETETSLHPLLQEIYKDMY
Method in brief: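 Quantitative high-throughput agonist screen in a HEK293H beta-lactamase reporter line under UAS control. Compounds in DMSO, at 37 C. Fluorescence read after 2 h with FRET substrate at room temperature.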

[3] = target: Peroxisome proliferator-activated receptor delta (Homo sapiens) (UniProt Q03181); test: qHTS assay to identify small molecule antagonists of the peroxisome proliferator-activated receptor delta (PPARd) signaling pathway (AID 743215; active = well fitted inhibition curve with a large enough effect in the signal ratio in the repeat runs, not every such curve was filed as active; the % refers to the signal ratio;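 note: cells stimulated with agonist L165041 at 300 nM final during compound exposure; series mostly up to about 62 µM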)
Method in brief: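 Read-out is beta-lactamase FRET fluorescence, measured 2 h after substrate addition at room temperature. Beforehand, UAS-bla HEK293H cells carrying the PPARd reporter were exposed to compounds with L165041 at 300 nM final for 17 h at 37 C.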

[4] = target: Bile acid receptor (Homo sapiens) (UniProt Q96RI1); test: qHTS assay to identify small molecule antagonists of the farnesoid-X-receptor (FXR) signaling pathway (AID 743217; active = well fitted inhibition curve with a large enough effect in the signal ratio in the repeat runs, not every such curve was filed as active; the % refers to the signal ratio)
Chain of Bile acid receptor (Homo sapiens) (Q96RI1 whole entry, looked up): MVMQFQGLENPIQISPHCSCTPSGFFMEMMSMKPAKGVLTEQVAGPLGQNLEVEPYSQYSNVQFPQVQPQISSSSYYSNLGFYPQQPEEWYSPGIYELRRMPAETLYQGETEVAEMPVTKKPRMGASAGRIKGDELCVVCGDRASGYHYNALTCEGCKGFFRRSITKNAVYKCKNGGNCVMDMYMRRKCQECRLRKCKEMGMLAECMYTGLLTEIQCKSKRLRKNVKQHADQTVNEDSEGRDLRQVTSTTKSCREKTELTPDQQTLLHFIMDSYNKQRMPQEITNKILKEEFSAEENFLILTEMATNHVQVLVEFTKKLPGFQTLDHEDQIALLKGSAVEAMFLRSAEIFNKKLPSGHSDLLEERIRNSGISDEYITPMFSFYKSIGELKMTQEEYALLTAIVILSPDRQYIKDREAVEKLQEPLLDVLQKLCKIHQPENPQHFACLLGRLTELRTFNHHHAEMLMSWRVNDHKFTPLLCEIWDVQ
Method in brief: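 HEK 293T FXR-UAS-bla, 5000 cells/well; compound + CDCA 50 uM final; 16 h, 37 °C; B/G FRET substrate 2 h RT; fluorescence.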

[5] = target: Bile acid receptor (Homo sapiens) (UniProt Q96RI1); test: qHTS assay to identify small molecule agonists of the farnesoid-X-receptor (FXR) signaling pathway (AID 743220; active = well fitted activation curve with a large enough effect in the signal ratio in the repeat runs, not every such curve was filed as active; the % refers to the signal ratio)
Method in brief: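 Beta-lactamase reporter under UAS control in GeneBLAzer FXR HEK 293T cells (5000/well) measured with LiveBLAzer FRET substrate after 2 h at room temperature. Compound exposure lasted 16 h at 37C.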

[6] = qHTS assay to identify small molecule antagonists of the farnesoid-X-receptor (FXR) signaling pathway - cell viability counter screen (AID 743221; active = well fitted cell-killing curve with a large enough effect in the repeat runs, not every such curve was filed as active; note: nearly all actives have a fitted effect of over 50% in size)
Method in brief: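 After a 5 h settling period, FXR-bla HEK 293T cells receive compound and chenodeoxycholic acid (50 uM final) and incubate 16 h at 37 C; CellTiter-Glo luminescence, read after 30 min at room temperature, reports cell viability.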

[7] = target: Vitamin D3 receptor (Homo sapiens) (UniProt P11473); test: qHTS assay to identify small molecule agonists of the vitamin D receptor (VDR) signaling pathway (AID 743222; calls by dose curve)
Chain of Vitamin D3 receptor (Homo sapiens) (P11473 whole entry, looked up): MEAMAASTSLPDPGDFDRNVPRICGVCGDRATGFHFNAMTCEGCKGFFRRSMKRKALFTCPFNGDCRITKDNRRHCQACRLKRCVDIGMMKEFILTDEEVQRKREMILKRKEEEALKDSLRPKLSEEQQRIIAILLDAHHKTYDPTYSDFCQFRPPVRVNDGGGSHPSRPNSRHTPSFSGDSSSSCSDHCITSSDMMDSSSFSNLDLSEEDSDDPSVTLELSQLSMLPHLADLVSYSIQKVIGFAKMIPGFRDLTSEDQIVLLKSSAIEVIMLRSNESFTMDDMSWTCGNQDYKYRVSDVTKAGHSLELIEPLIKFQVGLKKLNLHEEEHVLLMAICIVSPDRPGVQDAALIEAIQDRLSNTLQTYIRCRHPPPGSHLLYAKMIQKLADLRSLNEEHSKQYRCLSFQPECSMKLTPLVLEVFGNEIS
Method in brief: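 VDR-bla cells, 2,000/well; 4 h preincubation 37C; cpd (DMSO) 16 h; LiveBLAzer B/G substrate 2 h RT; fluorescence intensity read.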

[8] = target: Vitamin D3 receptor (Homo sapiens) (UniProt P11473); test: qHTS assay to identify small molecule antagonists of the vitamin D receptor (VDR) signaling pathway (AID 743223; active = well fitted inhibition curve with a large enough effect in the signal ratio in the repeat runs, not every such curve was filed as active; the % refers to the signal ratio)
Method in brief: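 Reporter line VDR-bla; stimulus 1alpha,25-(OH)2 vitamin D3, 3 nM final; compound co-addition, 16 h 37C/5% CO2; LiveBLAzer B/G substrate 2 h RT; fluorescence intensity.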

[9] = qHTS assay to identify small molecule agonists of the vitamin D receptor (VDR) signaling pathway - cell viability counter screen (AID 743224); note: series mostly up to about 63 µM; nearly all actives have a fitted effect of over 50% in size
Method in brief: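 Luminescence from CellTiter-Glo, read after 30 min at room temperature, reports viability of VDR-bla cells treated with compounds for 16 h at 37C in the wells used for the beta-lactamase FRET read.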

[10] = qHTS assay to identify small molecule antagonists of the vitamin D receptor (VDR) signaling pathway - cell viability counter screen (AID 743225); note: nearly all actives have a fitted effect of over 50% in size
Method in brief: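 Parallel cytotoxicity test: VDR-UAS-bla HEK 293T, 3 nM (final) 1-alpha,25-dihydroxyvitamin D3 with test compound, 16 h, 37C. Endpoint is CellTiter-Glo luminescence in the same wells.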

[11] = qHTS assay to identify small molecule agonists of the NFkB signaling pathway - cell viability counter screen (AID 1159515; calls by dose curve; note: series mostly up to about 61 µM; nearly all actives have a fitted effect of over 55% in size)
Method in brief: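 Luminescence from CellTiter-Glo (30 min, room temperature) gives viability, measured in the same wells as the beta-lactamase reporter read. Cells were NFkB-bla ME-180, 2,000 per well, treated 5 hr with compounds.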

[12] = qHTS assay to identify small molecule agonists of the endoplasmic reticulum stress response signaling pathway (AID 1159516; active = well fitted activation curve with a large enough effect in the signal ratio in the repeat runs, not every such curve was filed as active; the % refers to the signal ratio)
Method in brief: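 Read-out is beta-lactamase cleavage of a FRET substrate (405 nm excitation; 460 and 530 nm emissions) in ESRE-bla HeLa cells after a 5 hr compound exposure at 37 C. Substrate incubation ran 2 hr at room temperature.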

[13] = qHTS assay to identify small molecule agonists of the endoplasmic reticulum stress response signaling pathway - cell viability counter screen (AID 1159517; calls by dose curve;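 note: HeLa cells carrying an ER stress response element beta-lactamase reporter; series mostly up to about 61 µM; nearly all actives have a fitted effect of over 50% in size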)
Method in brief: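 Counter-screen wells were identical to the reporter wells. Cells were plated at 1,500 per well and dosed for 5 hr, then read for luminescence 30 min after CellTiter-Glo addition.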

[14] = qHTS assay to identify small molecule antagonists of the retinoid-related orphan receptor gamma (ROR-gamma) signaling pathway - cell viability counter screen (AID 1159520); note: nearly all actives have a fitted effect of over 50% in size
Method in brief: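 Tet-on ROR gamma CHO cells were given compounds for 2 hr, then doxycycline hyclate at 1 uM final, and incubated 16 hr at 37 C. Viability was measured as ATP content by CellTiter-Glo luminescence.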

[15] = target: Nuclear receptor ROR-gamma (Homo sapiens) (UniProt P51449); test: qHTS assay to identify small molecule antagonists of the retinoid-related orphan receptor gamma (ROR-gamma) signaling pathway (AID 1159521)
Method in brief: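 Decreased RORE-driven luciferase luminescence indicates antagonism. Tet-on RORγ CHO cells received compound, then 1 uM final doxycycline 2 h later; signal read after 16 h incubation.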

[16] = qHTS assay to identify small molecule agonists of the AP-1 signaling pathway - cell viability counter screen (AID 1159525; calls by dose curve; note: nearly all actives have a fitted effect of over 55% in size)
Method in brief: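 AP-1-bla ME-180 cells in Opti-MEM with 0.5% dialyzed FBS, compound exposure 5 h at 37 C in 15-point titration. Viability read in the same wells as ATP content by CellTiter-Glo luminescence, normalised to tetra-n-octylammonium bromide and DMSO controls.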

[17] = qHTS assay to identify small molecule agonists of the AP-1 signaling pathway (AID 1159526; calls by dose curve)
[18] = target: Retinoic acid receptor RXR-alpha (Homo sapiens) (UniProt P19793); test: qHTS assay to identify small molecule agonists of the RXR signaling pathway (AID 1159527; calls by dose curve; note: nearly all actives have a fitted effect of over 35% in size)
Chain of Retinoic acid receptor RXR-alpha (Homo sapiens) (P19793 whole entry, looked up): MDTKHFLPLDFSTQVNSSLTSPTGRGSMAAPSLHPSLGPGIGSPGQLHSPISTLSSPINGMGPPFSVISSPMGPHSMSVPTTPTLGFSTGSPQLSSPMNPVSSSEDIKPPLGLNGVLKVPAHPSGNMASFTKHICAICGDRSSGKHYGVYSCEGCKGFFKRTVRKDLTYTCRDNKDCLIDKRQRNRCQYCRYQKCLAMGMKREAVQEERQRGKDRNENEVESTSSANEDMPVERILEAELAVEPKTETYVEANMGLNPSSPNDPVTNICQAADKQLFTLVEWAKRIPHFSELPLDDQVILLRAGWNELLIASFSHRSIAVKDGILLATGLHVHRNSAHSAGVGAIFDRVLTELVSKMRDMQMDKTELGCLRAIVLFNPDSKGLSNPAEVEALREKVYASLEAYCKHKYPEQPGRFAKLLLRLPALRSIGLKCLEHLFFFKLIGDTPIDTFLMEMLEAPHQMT
Method in brief: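 16 hr incubation of compound-treated RXR-alpha-UAS-bla HEK 293T cells (2% charcoal-stripped FBS, 37 C) preceded a 2 hr room-temperature LiveBLAzer FRET substrate step and blue/green fluorescence measurement.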

[19] = qHTS assay to identify small molecule antagonists of the peroxisome proliferator-activated receptor delta (PPARd) signaling pathway - cell viability counter screen (AID 743213); note: nearly all actives have a fitted effect of over 50% in size
Method in brief: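 Cytotoxicity counter screen: CellTiter-Glo luminescence read 30 min after addition, in the same wells as the reporter assay. There, PPARd UAS-bla HEK293H cells (3000/well) were treated 17 h at 37 C with compound and 300 nM L165041.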

[20] = qHTS assay to identify small molecule agonists of the farnesoid-X-receptor (FXR) signaling pathway - cell viability counter screen (AID 743218); note: nearly all actives have a fitted effect of over 45% in size
Method in brief: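 HEK 293T FXR-bla cells; 5 h pre-incubation, 16 h compound exposure at 37 C; LiveBLAzer substrate 2 h RT, then CellTiter-Glo 30 min RT, luminescence.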

Measured: Potency

Cc1ccc(-c2ccccc2C#N)cc1
inactive: [1] | [2] | [3] | [4] | [5] | [6] | [7] | [8] | [9] | [10] | [11] | [12] | [13] | [14] | [15] | [16] | [17] | [18]

CC1CCC(CO)CC1 (centres undefined)
inactive: [1] | [2] | [19] | [3] | [20] | [7] | [8] | [9] | [10] | [11] | [12] | [13] | [14] | [15] | [16] | [17] | [18]

C[N+](C)(C)CCCCCCCCCC[N+](C)(C)C
inactive: [1] | [19] | [20] | [6] | [7] | [8] | [9] | [10] | [11] | [12] | [13] | [14] | [15] | [16] | [17] | [18]

CO[C@@]1(NC(=O)CSC[C@@H](N)C(=O)O)C(=O)N2C(C(=O)O)=C(CSc3nnnn3C)CS[C@@H]21
inactive: [1] | [19] | [4] | [20] | [5] | [6] | [8] | [9] | [10] | [11] | [12] | [13] | [14] | [15] | [16] | [17] | [18]

COc1c(N2CCNC(C)C2)c(F)cc2c(=O)c(C(=O)O)cn(C3CC3)c12 (centres undefined)
inactive: [1] | [19] | [4] | [6] | [9] | [10] | [11] | [12] | [13] | [14] | [15] | [16] | [17] | [18]

CCCCOC(=O)CCC(C)=O
inactive: [1] | [2] | [20] | [6] | [7] | [8] | [10] | [11] | [12] | [13] | [14] | [15] | [16] | [17] | [18]

O=C(O)CC(C(=O)O)S(=O)(=O)O (centres undefined)
inactive: [1] | [2] | [20] | [6] | [7] | [10] | [11] | [12] | [13] | [14] | [15] | [16] | [17] | [18]

NS(=O)(=O)Cc1noc2ccccc12
inactive: [1] | [19] | [4] | [20] | [5] | [6] | [9] | [10] | [11] | [12] | [13] | [14] | [15] | [16] | [17] | [18]

O=C1NC(=O)C2CC=CCC12 (centres undefined)
inactive: [1] | [19] | [4] | [20] | [5] | [6] | [7] | [8] | [9] | [10] | [11] | [12] | [13] | [14] | [15] | [16] | [17] | [18]

CCCO[Si](OCCC)(OCCC)OCCC
inactive: [1] | [2] | [3] | [20] | [6] | [7] | [8] | [9] | [10] | [11] | [12] | [13] | [14] | [15] | [16] | [17] | [18]

CC(C)NNC(=O)c1ccncc1
inactive: [1] | [2] | [3] | [20] | [6] | [7] | [8] | [9] | [10] | [11] | [12] | [13] | [14] | [15] | [16] | [17] | [18]

C=CCOCC(O)CO (centres undefined)
inactive: [1] | [19] | [4] | [20] | [7] | [9] | [10] | [11] | [12] | [13] | [14] | [15] | [16] | [17] | [18]

Cc1ccnc(NS(=O)(=O)c2ccc(N)cc2)n1
inactive: [1] | [19] | [4] | [20] | [5] | [6] | [7] | [8] | [9] | [10] | [11] | [12] | [13] | [14] | [15] | [16] | [17] | [18]

CC1OC1C1CCC2(C)OC2C1 (centres undefined)
inactive: [1] | [19] | [20] | [6] | [7] | [8] | [9] | [10] | [11] | [12] | [13] | [14] | [15] | [16] | [17] | [18]

C[N+](C)(CCOc1ccccc1)Cc1cccs1
inactive: [1] | [2] | [3] | [6] | [7] | [8] | [9] | [10] | [11] | [12] | [13] | [14] | [15] | [16] | [17] | [18]
